# From PubChem BioAssay AID588335 (The Scripps Research Institute Molecular Screening Center, 2011)
# In all, about 360,000 compounds went through this assay and about 4,500 (1.2%) were called active. This is one part of a sample in which actives are shown more often than they occur. Unmarked numbers belong to inactive results. Rule as the data show it: active = inhibition above about 30%; inactive = the rest.
# Assay: inhibition of GDH and TPI enzymes – biochemical, absorbance, full deck, artefact control for M. tuberculosis FBA inhibitor project, primary screen (AID 588335);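 also: 0% = DMSO wells and 100% = wells lacking the enzyme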
# Conditions: GDH-TPI coupled enzyme counterscreen, NADH absorbance; at 4.8 µM; hits give high values
row,SMILES,inhibition
1,CCc1ccc(Nc2ncc3c(n2)CC(c2ccco2)CC3=O)cc1 (centres undefined),37.7% (active)
2,C/C(=N\NC(=S)NC1CCCCC1)c1ccc(C)o1,12.9%
3,CC1(C(=O)Nc2ccccc2Br)CCN1C(=O)CC1CC1 (centres undefined),-0.89%
4,NC(=O)CSc1nnc(NC(=O)c2ccc(Br)o2)s1,32.8% (active)
5,COC(=O)Cn1c(O)c(N=NC(=O)OC)c2ccccc21,31.6% (active)
6,COc1ccc(CN2CCCC(C(=O)N3CCCCC3)C2)cc1 (centres undefined),4.14%
7,Cc1cc(Br)ccc1NC(=S)NC1CCCC1,13.7%
8,O=C(Nc1cc(F)ccc1F)c1ccc2c(=O)n3c(nc2c1)CCC3,5.36%
9,O=C(/C=C/Nc1ccccc1)c1cnc(-c2ccccc2)s1,3.77%
10,OC(c1ccccc1)c1nc(-c2cnc3ccccc3c2)cs1 (centres undefined),-3.54%
11,CCN(CC)c1ccc(C(=O)NNC(=O)CCc2nc3ccccc3c(=O)[nH]2)cc1,30.9% (active)
12,COC(=O)c1sc(NC(=O)COC(=O)C2CCC2)c(C(=O)OC)c1C,-0.7%
13,CC(=O)c1ccc(Nc2nc(C(N)c3ccccc3Cl)cs2)cc1 (centres undefined),29.2%
14,COc1cc(OC)c(NS(=O)(=O)c2cn(C)cn2)cc1Cl,-9.45%
15,O=C(NCc1nnc(SCC(=O)N2CCCc3ccccc32)o1)c1ccccc1F,11.2%
16,C/C(=N\NS(=O)(=O)c1cccc([N+](=O)[O-])c1)c1cc2ccccc2o1,22.8%
17,COC(=O)c1cc(NC(=O)CC2C(=O)NCCN2C(=O)c2ccc(F)cc2)cc(C(=O)OC)c1 (centres undefined),3.86%

row,SMILES,inhibition
1,CCn1c(O)c(N=NC(=O)c2cccc(S(=O)(=O)N3CCCCC3)c2)c2ccccc21,4.32%
2,O=C(N/N=C/C=C/c1ccccc1)C1CC1(c1ccccc1)c1ccccc1 (centres undefined),21.3%
3,C=CCSC(CC)(CC)C(N)=O,3.59%
4,Nc1nnn(CC(=O)N/N=C/c2ccccc2)n1,10.1%
5,CCOC(=O)c1c(C)[nH]c(C)c1C(=O)COC(=O)/C=C/c1cccc([N+](=O)[O-])c1,5.36%
6,COc1ccc(CCn2c(NCCCN3CCOCC3)nc3c2c(=O)[nH]c(=O)n3C)cc1,2.26%
7,O=C1N/C(=N\N=C\c2ccco2)SC1Cc1ccc(F)cc1 (centres undefined),34.3% (active)
8,CN(CC(O)COc1ccc(S(=O)(=O)N2CCOCC2)cc1Cl)C1CCCCC1 (centres undefined),-2.47%
9,Cc1ccc(C)c(NC(=O)NNC(=O)c2ccc3ccccc3c2O)c1,12.5%
10,O=C(N/N=C/c1ccc2c(c1)OCO2)c1ccc(Cn2cc([N+](=O)[O-])cn2)o1,43.3% (active)
11,COC(=O)Cn1c(=NC(=O)CSCC(=O)Nc2cc(C)on2)sc2ccccc21,3.99%
12,O=C(O)CCn1c(SCc2cc(=O)n3ccccc3n2)nc2ccsc2c1=O,7.77%
13,CC(C)N=C1CCCC1C(=S)SSC(=S)C1CCCC1=NC(C)C (centres undefined),32.4% (active)
14,O=C(CNC(=O)OCc1ccccc1)Oc1cc2oc(=O)cc(-c3ccccc3)c2cc1Cl,31.2% (active)
15,CC1CN/C(=C\C(=O)c2ccc(Br)cc2)C(=O)N1 (centres undefined),33.3% (active)
16,COc1ccc(C(=O)CSc2n[nH]c(N)n2)cc1,4%
17,CN(CC1CCCO1)S(=O)(=O)c1ccc(C(=O)Nc2ccc(F)cc2)cc1 (centres undefined),4.12%
